Data reported in paper PMC5540273 (PLoS ONE, 2017).

Key:
Conditions in all cases: concentration: 1 μM, replicates: in singlicate; n = 1
[1] = system: T1, ERK1
T1 construct: gene MAPK3

[2] = system: T2, ERK2
T2 construct: gene MAPK1

[3] = system: T3, ERK3
T3 construct: gene MAPK6

[4] = system: T4, ERK4
T4 construct: gene MAPK4

[5] = system: T5, ERK5
T5 construct: gene MAPK7

[6] = system: T6, ERK8
T6 construct: gene MAPK15

[7] = system: ERN1
[8] = system: T7, FAK
T7 construct: gene PTK2

[9] = system: FER
[10] = system: FES
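Note: KINOMEscan kinase panel screen.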

Structure (SMILES)	%Inh [1] [%]	%Inh [2] [%]	%Inh [3] [%]	%Inh [4] [%]	%Inh [5] [%]	%Inh [6] [%]	%Inh [7] [%]	%Inh [8] [%]	%Inh [9] [%]	%Inh [10] [%]
CSc1cccc2c(-c3ccncn3)c(-c3ccc(F)cc3)nn12 [GW514786]	14	6	0	5	0	0	12	0	17	0
COc1cc(Nc2nccc(-c3c(-c4cccc(NC(=O)c5c(F)cccc5F)c4)nn4ccccc34)n2)cc(OC)c1OC [GSK323521]	25	36	0	3	0	24	2	0	14	0
C[C@@H]1CC[C@@H](C(=O)Nc2ccccc2)CN1c1cc(-c2ccc3c(N)n[nH]c3c2)nc(N)n1 [GSK2286062]	10	0	0	28	0	0	0	0	13	12
COc1cccc(C2=C(Nc3ccc(Cl)c(C(=O)O)c3)C(=O)NC2=O)c1 [SB-390769]	10	0	0	19	0	0	100	0	7	0
CC(=O)Nc1nc2cnc(Nc3cc(NC(=O)c4cccc(C5(C#N)CC5)c4Cl)ccc3C)nc2s1	0	14	13	0	3	0	28	0	0	12
COc1cccc(-c2ccc3c(NC(=O)C4CC4)n[nH]c3n2)c1 [SB-710903]	0	0	0	8	0	11	0	0	0	0
COC(=O)Nc1nc2cc(Oc3ccc(NC(=O)Nc4cc(C(F)(F)F)ccc4F)cn3)ccc2[nH]1.Cl.Cl [GW681170]	8	0	0	1	0	95.3	0	0	23	0
Cn1cc(-c2ccc3c(c2)CCN3C(=O)Cc2cccc(F)c2)c2c(N)ncnc21 [GSK2603358]	0	6	0	26	2	0	3	0	35	0
Cn1cc(-c2ccc3c(c2)CCN3C(=O)Cc2cccc(Cl)c2)c2c(N)ncnc21 [GSK2606590]	0	10	0	11	0	0	0	0	35	0
COc1cc(Nc2nccc(-c3c(-c4cccc(NC(=O)c5c(F)cccc5F)c4)nn4ncccc34)n2)cc(OC)c1OC [GSK327238]	6	15	3	29	68	0	30	38	77	50
Cl.Cl.NCC(C(=O)Nc1cc(Br)c(-c2ccnc3[nH]ccc23)s1)c1ccccc1 (stereo not drawn) [GSK1269851]	6	0	0	6	0	74	18	0	18	38
O=C(Nc1n[nH]c2cc(-c3ccoc3)ccc12)C1CC1 [SB-738481]	0	0	0	0	0	84	0	7	0	5
CC(=O)N1CCN(c2ccc(Nc3nccc(-c4sc(C(C)C)nc4-c4cccc(NS(=O)(=O)c5cccc(Cl)c5)c4)n3)cn2)CC1 [GSK1660437]	0	98.8	0	0	0	66	44	3	35	0
CN(C)Cc1ccc(-c2ccc3c(Nc4ccc(Oc5ccccn5)cc4)ccnc3c2)o1 [GW567148]	0	0	0	0	0	23	0	0	20	5
Nc1n[nH]c2cnc(-c3ccccc3)cc12 [SB-642124]	0	0	0	25	0	6	13	0	0	0
COc1cc(Nc2nccc(N3CCC(NC(=O)c4cc5ccccc5s4)C3)n2)cc(OC)c1OC (stereo not drawn) [GSK1379760]	12	9	0	0	0	0	6	0	34	0
COc1cc2c(cc1OCCN1CCNCC1)ncc1c3ccc(C#N)cc3[nH]c21	0	0	0	23	15	12	44	10	0	2

Structure (SMILES)	%Inh [1] [%]	%Inh [2] [%]	%Inh [3] [%]	%Inh [4] [%]	%Inh [5] [%]	%Inh [6] [%]	%Inh [7] [%]	%Inh [8] [%]	%Inh [9] [%]	%Inh [10] [%]
Cl.Cl.NCC(NCc1ccc(-c2ccnc3[nH]ccc23)s1)c1ccccc1 (stereo not drawn) [GSK1321565]	0	0	2	0	2	18	17	19	46	0
COc1ccc(Nc2nccc(N3CCC(NC(=O)Nc4cccc(OC)c4)C3)n2)cc1 (stereo not drawn) [GSK1379742]	0	0	9	0	0	36	0	0	26	9
c1ccc(-c2n[nH]cc2Nc2ccnc3ccccc23)nc1 [GW694077]	0	0	7	0	0	25	22	0	0	0
Cc1cccc(Nc2nc(N[C@H]3CCNC3)ncc2C(N)=O)c1.Cl [GSK2197149]	1	0	65	25	0	12	7	0	69	0
Cc1occc1-c1ncc(OC[C@@H](N)Cc2c[nH]c3ccccc23)cc1-c1ccc2[nH]nc(C)c2c1.O=C(O)C(F)(F)F [GSK682037]	94.1	82	5	15	0	0	6	40	76	47
Cc1ccc(C(=O)Nc2ccc(Nc3ccnc4cc(-c5nccs5)ccc34)cc2O)cc1.Cl [GW494702]	0	0	0	0	0	11	0	0	34	24
c1ccc(Oc2ccc(Nc3ccnc4cc(-c5ccc(CNCCN6CCOCC6)o5)ccc34)cc2)nc1 [GW567145]	0	0	0	0	0	0	26	0	0	5
O=C(Nc1cccc(-c2nn3ncccc3c2-c2ccnc(Nc3ccccc3)n2)c1)c1c(F)cccc1F [GSK198271]	0	6	0	20	4	0	32	0	45	6
CCS(=O)(=O)c1ccc(OC)c(Nc2nccc(-c3c(-c4cccc(NC(=O)c5c(F)cccc5F)c4)nn4ncccc34)n2)c1 [GSK326180]	0	5	13	47	0	0	22	0	22	0
O=C(Nc1cccc(Oc2ccc3nc(NC(=O)C4CC4)cn3n2)c1)c1ccccc1C(F)(F)F	0	0	0	0	0	20	0	9	0	22
CN1CCN(CCCNc2nccc(-c3c(-c4ccc(F)cc4)nn4cc(C(F)(F)F)ccc34)n2)CC1 [GW621581]	0	0	0	5	0	31	0	0	0	0
COc1ccc(CNC(=O)NC2CCN(c3ccnc(Nc4ccc(F)cc4)n3)CC2)cc1 [GSK1379788]	0	0	0	0	0	0	0	0	17	0
Cl.NC(=O)c1cccc(Nc2nccc(Nc3ccc(Oc4c(Cl)cccc4Cl)c(Cl)c3)n2)c1 [GW659009]	0	0	0	0	0	10	12	0	0	0
O=C(Nc1n[nH]c2nc(-c3ccc(O)cc3)ccc12)C1CC1 [SB-710363]	0	0	0	0	63	90.2	0	0	0	0
CC(C)(C)c1ccc2nccc(Nc3cccc(O)c3)c2c1 [GW856795]	0	0	0	0	0	0	66	0	0	0
COc1cc(Nc2ncc3c(C)nc(-c4cc5ccccc5[nH]4)n3n2)cc(OC)c1OC [GW869516]	0	0	42	38	7	0	0	6	0	0
